Here are results for 37 compounds from publication PMC5540273 (PLoS ONE, 2017).

Each structure is given as a SMILES string.
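Also: KINOMEscan kinase panel screen.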

The assay deals with CAMK2D. The settings on record: concentration: 1 μM, replicates: in singlicate; n = 1.
Turning to `O=C(Nc1n[nH]c2cc(-c3cccs3)ccc12)C1CC1` [SB-731284], the “%Inh” value came out at 0%. Turning to `Fc1cc(Cl)ccc1Nc1ccnc2cc(-c3ccc(CN4CCSCC4)o3)ccc12` [GW560106], the “%Inh” value stood at 5%.

Take `Fc1cc(Cl)ccc1Nc1ccnc2cc(-c3ccc(CN4CCOCC4)o3)ccc12` [GW560109]: the “%Inh” value is on record as 0%. As to `COc1ccc(NC(=O)c2ccoc2)cc1-c1ccc(C(=O)NCC2CC2)cc1` [GW810437], the “%Inh” value is given as 0%. Take `COC(=O)Nc1nc2ccc(Oc3ccc(CC(=O)Nc4cc(C(F)(F)F)ccc4F)cc3)cc2[nH]1` [GW680903]: the “%Inh” value was 1%.

In the case of `O=C(Nc1n[nH]c2nc(-c3cccc(O)c3)ccc12)C1CC1` [SB-711805], the “%Inh” value is 0%.

`Cc1cccc(Nc2nc(N[C@H]3CCCC[C@H]3N)ncc2C(N)=O)c1.Cl` [GSK986310]: the “%Inh” value is reported as 16%.

For `CCn1c(-c2nonc2N)nc2c(-c3ccccc3)ncc(OCCCN)c21.O=C(O)C(F)(F)F.O=C(O)C(F)(F)F` [GSK260205], the “%Inh” value was determined as 14%. For the compound `COc1ccc(C)c(Nc2ccnc(Nc3ccc(-c4cnc[nH]4)cc3)n2)c1.Cl` [GW784041], the “%Inh” value came to 22%. Consider `CS(=O)(=O)c1cccc(CNc2nc(Nc3ccc4c(c3)CCC(=O)N4)ncc2C(F)(F)F)c1`, for which the “%Inh” value is 0%. For the compound `O=C(O)C(F)(F)F.O=c1[nH]ccc2nc(N[C@@H]3CCNC3)nc(Nc3ccc4c(c3)S(=O)(=O)CC4)c12` [GSK2181306], the “%Inh” value worked out at 55%. On to `COc1cc(Nc2nccc(N3CCC(NS(=O)(=O)c4ccc(NC(C)=O)cc4)CC3)n2)cc(OC)c1OC` [GSK1379825], for which the “%Inh” value was 7%. Turning to `CN(C)CCNS(=O)(=O)c1ccc(-c2ccnc3[nH]ccc23)cc1` [GSK977620], the “%Inh” value amounted to 0%.

As for `Nc1cccc(-c2ccc3c(N)n[nH]c3c2)c1` [GSK2193613], the “%Inh” value amounted to 11%. As for `Cc1ccc(NC(=O)c2ccnc(N3CCCCC3)c2)cc1-c1ccc(C(=O)NCC2CC2)cc1` [GW775610], the figure is 0%; as for `c1ccc(Oc2ccc(Nc3ccnc4cc(-c5ccc(CN6CCCCC6)o5)ccc34)cc2)nc1` [GW567143], 0%; as for `CC(C)c1nc(-c2cccc(NS(=O)(=O)c3c(F)cccc3F)c2)c(-c2ccnc(Nc3ccc(N4CCOCC4)nc3)n2)s1.Cl` [GSK1723980], 2%. For the compound `CN(c1ccc(NC(=O)N2CCN(CCCN3CCOCC3)CC2)cc1)c1ccnc(Nc2ccc(CS(C)(=O)=O)cc2)n1.Cl` [GW830899], the “%Inh” value stood at 1%. On to `Cn1cc(-c2ccc3c(c2)CCN3C(=O)Cc2cc(F)cc(F)c2F)c2c(N)ncnc21` [GSK2634140], for which the “%Inh” value is 0%. Take `CC(C)NCC(Cc1ccccc1)NC(=O)c1cc(Br)c(-c2ccnc3[nH]ccc23)s1.Cl.Cl` (stereo not shown) [GSK1383281]: the “%Inh” value was 15%. For `COc1cccc(C2=C(Nc3cccc(O)c3)C(=O)NC2=O)c1` [SB-390771], the “%Inh” value is 25%. Under `COc1cccc(CC(=O)N2CCc3cc(-c4cn(C)c5ncnc(N)c45)ccc32)c1` [GSK2608899] stands 15%; under `O=C(Nc1n[nH]c2nc(-c3ccccc3O)ccc12)C1CC1` [SB-711880], 0%; under `N#CC1(c2cccc(C(=O)Nc3cccc(Oc4ccc5nc(NC(=O)C6CC6)sc5n4)c3)c2)CC1`, 20%. Under `COc1cc(Nc2nccc(N3CCC(NC(=O)Nc4ccc5c(c4)OCO5)C3)n2)cc(OC)c1OC` (stereo not shown) [GSK1379766] stands 14%. For `Cc1ccc(-c2ccc3occ(-c4ccc(S(C)=O)cc4)c3c2)nn1` (stereo not shown), the “%Inh” value amounted to 7%.

`CN(c1ccc(F)c(NC(=O)c2cccc(OC(C)(C)C#N)c2Cl)c1)c1ccc2nc(NC(=O)C3CC3)sc2n1`: the “%Inh” value came to 0%. Consider `CN(c1ccc2c(c1)nc(NCc1ccccc1)n2C)c1ccnc(Nc2ccc(CS(C)(=O)=O)cc2)n1.Cl` [GW811603], for which the “%Inh” value is 0%. As for `Nc1ncc(-c2ccc3nccc(-c4ccncc4)c3c2)cc1S(=O)(=O)N1CCCCC1` [GSK1693850], the figure is 0%. Consider `Nc1ncc(-c2cn[nH]c2)c2scc(-c3ccc4c(c3)CCN4C(=O)Cc3ccccc3)c12` [GSK2593067], for which the “%Inh” value came to 0%. For `CN(C)c1ncnc2nc[nH]c12` [SKF-31736], the “%Inh” value came to 29%. As for `Cl.Cl.NC(CNC(=O)c1cc(Br)c(-c2ccnc3[nH]ccc23)s1)c1ccccc1` (stereo not shown) [GSK1322949], the “%Inh” value came to 38%. Turning to `CNc1nccc(-c2ccc3c(N)n[nH]c3c2)n1` [GSK2206003], the “%Inh” value was found to be 33%.

Consider `COc1cc(Nc2ccnc3cc(-c4ccncc4)ccc23)cc(OC)c1OC.Cl` [GW494610], for which the “%Inh” value is on record as 0%.

Turning to `COc1cccc(-c2nc(-c3ccccc3)[nH]c2-c2ccncc2)c1` [SB-610250], the “%Inh” value is on record as 0%. Turning to `O=C1NC(=O)C(c2ccccc2Cl)=C1Nc1cccc(Cl)c1` [SB-342409], the “%Inh” value is on record as 43%. On to `O=C(O)C(F)(F)F.O=c1[nH]ccc2nc(N[C@@H]3CCNC3)nc(Nc3cc(Cl)cc(Cl)c3)c12` [GSK2188764], for which the “%Inh” value amounted to 60%.
